# PubChem BioAssay AID463190 (Sanford-Burnham Center for Chemical Genomics, 2010)
# In all, about 330,000 compounds went through this assay and about 7,300 (2.2%) were called active. This excerpt belongs to a sample that is enriched for actives. Unmarked numbers belong to inactive results.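 The calls were made as follows: active = inhibition of at least 40%; inactive = the rest.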
# Experiment: growth inhibition of tim10-1 ts yeast – luminescence, uHTS, primary screen (AID 463190);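 also: mutant grown at 25 °C; 0% = DMSO wells with yeast and 100% = wells holding no yeast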
# Settings: S. cerevisiae tim10-1 ts strain growth, BacTiter-Glo, 24 h; at 20 µM; stronger effect = higher value
row,Structure (SMILES),inhibition
1,N/C(Cc1ccc([N+](=O)[O-])cc1)=N\OC(=O)COc1ccc2ccccc2c1,68.6% (active)
2,COc1ccc(N2C(=O)CC(SC(C)C)C2=O)cc1 (stereo unspecified),-8.61%
3,COC(=O)c1cccc(N(C(=O)c2ccco2)C(C(=O)NC2CCCC2)c2ccco2)c1 (stereo unspecified),3.43%
4,COc1ccc(-n2nc(C(=O)NCC(=O)N3CCN(c4ccccc4OC)CC3)c3ccccc3c2=O)c(OC)c1,1.49%
5,Cc1ccc(C(=O)NCC(=O)OCC(=O)Nc2cccc(S(=O)(=O)N3CCCC3)c2)cc1C,-7%
6,O=[N+]([O-])c1ccc(N/N=C2/CCCCC2c2ccccn2)c([N+](=O)[O-])c1 (stereo unspecified),42% (active)
7,O=C(CN1CCCCCC1)NCCN1C(=O)S/C(=C\c2ccccc2Cl)C1=O,12.4%
8,Nc1nc(-c2ccccc2)cc(-c2ccccc2)n1,41.6% (active)
9,CCC(C(=O)OCC(=O)Nc1c(Cl)cc(Cl)cc1Cl)c1ccccc1 (stereo unspecified),39.5%
10,Cc1cccc(C2c3[nH]c4ccccc4c3CCN2C(=O)c2cc(-c3cccn3C)n[nH]2)n1 (stereo unspecified),44% (active)
11,CCc1cccc(C)c1NS(=O)(=O)c1c(C)nc2sccn2c1=O,21.8%
12,COc1ccc(C(=O)/C=C/c2ccc(-c3ccccc3)cc2)cc1CSCC(=O)O,41.5% (active)
13,CCS(=O)(=O)c1cc([N+](=O)[O-])c(Sc2ccccc2N)s1,7.45%
14,COc1ccc(-c2nnc(SCC(=O)NC3CCCCC3)o2)cc1OC,17%
15,O=C(O)c1ccn(COc2ccc(Br)cc2)n1,-4%
16,COc1ccc(/C=C2/SC(=O)N(CCCCCC(=O)Nc3ccccc3C(=O)O)C2=S)cc1,40% (active)
17,C[C@H](CO)N1C[C@H](C)[C@@H](CN(C)C(=O)Nc2ccc3c(c2)OCO3)Oc2c(cccc2N(C)C)C1=O,12.3%
18,Cc1cc(NCc2ccco2)n2c(nc3ccccc32)c1C#N,7.48%
19,COc1ccc(-c2cc(C(=O)Nc3ccccc3O)c3ccccc3n2)cc1,11.2%
20,O=S1(=O)CCO[C@H]2Cc3ccccc3[C@H]2N1Cc1ccccc1,10%
21,COc1ccc(CC(=O)N[C@@H]2c3cc(OC)c(OC)cc3C[C@H]2OCc2ccccc2)cc1,15.2%
22,CCCC(O)(CCC)C(=O)NN(C(=O)CCl)c1cccc(C)c1,31.5%
23,COc1ccc(-c2ccc3nnc(SCC(=O)Nc4ccc(NC(C)=O)cc4)n3n2)cc1,-13%
24,CCCCN=C1N/C(=C\c2ccco2)C(=O)N1c1ccccc1,28%

row,Structure (SMILES),inhibition
1,O=C(C1CCCO1)N(c1ccc(F)cc1)C1C=CS(=O)(=O)C1 (stereo unspecified),5.92%
2,CCOc1ccc(C2=CC(c3ccccc3)n3ncnc3N2)cc1 (stereo unspecified),25.5%
3,Cn1cc(/C=C/C(=O)N2CCCC(C(=O)c3ccc(C(F)(F)F)cc3)C2)cn1 (stereo unspecified),24.9%
4,C=CCOC(=O)C1=C(C)N=C2SCCC(=O)N2C1/C=C/c1ccccc1OC (stereo unspecified),5.92%
5,O=C(Cn1cnc2c(OCc3ccccc3)ncnc21)NCc1nc2ccccc2[nH]1,-4.29%
6,COC(=O)c1c(-c2ccsc2)oc2ccc(-c3cc(OC)c(OC)c(OC)c3)cc12,28.1%
7,CC(CNS(=O)(=O)c1ccc(Br)cc1)CN(C)C (stereo unspecified),6.17%
8,CCN1CCN(c2nc(Nc3cccc(F)c3)nc(N)c2[N+](=O)[O-])CC1,9.58%
9,CCc1ccccc1NC1c2ccccc2C(=O)N1c1cccnc1 (stereo unspecified),36.7%
10,Cc1nn2c(c1-c1ccccc1)N=C(c1ccco1)CC2c1ccccc1 (stereo unspecified),45.5% (active)
11,COc1ccc(CNC(=O)COC(=O)/C=C/c2ccc(S(=O)(=O)N3CCOCC3)cc2)cc1,20%
12,CCOC(=O)CSc1nc2c(c(=O)n(C)c(=O)n2C)n1Cc1ccccc1F,10.3%
13,COc1ccc(Cl)cc1NC(=O)C(C)N1CCc2ccccc21 (stereo unspecified),10.7%
14,Cc1n[nH]c(=O)c2c(NC(=O)COC(=O)c3ncc(Cl)c(Cl)c3Cl)oc(C)c12,10.5%
15,O=C(/C=C/c1ccc(Cl)c([N+](=O)[O-])c1)c1cccnc1,46.1% (active)
16,CCOC(=O)N1CCC(N(CCOC)C(=O)Nc2ccc(C)c(C)c2)CC1,26.7%
17,CCCc1nnc(NC(=O)CCC(=O)NC2CC2)s1,10.7%
18,Cc1ccccc1Nc1nc(-c2cccnc2)cs1,-3.25%
19,CCOc1ccc(CCNC(=O)COC(=O)c2c(OC)cccc2OC)cc1OCC,8.9%
20,COc1ccccc1CSc1ncc(-c2ccc([N+](=O)[O-])cc2)[nH]1,44.7% (active)
21,COc1ccc(CN2CCN(Cc3ccc(OC)c(OC)c3OC)CC2)cc1,-1.36%
22,O=C(CCc1ccccc1)NNC(=O)COc1ccc(Cl)cc1,0.762%
23,CN=c1scc(-c2cc(OC)ccc2OC)n1/N=C/c1c(C)[nH]c2ccccc12,46% (active)
24,Cc1ccc2c(c1)C1CN(C)CCC1N2C(=S)Nc1ccc(OC(F)F)cc1 (stereo unspecified),3.44%

row,Structure (SMILES),inhibition
1,O=C(Cc1ccc(Cl)c(Cl)c1)Nc1ccc(SC(F)F)cc1,43.5% (active)
2,O=S(=O)(c1ccc(F)cc1)n1ccc(-c2cnc(-c3ccccc3)s2)n1,24.1%
3,O=C(O)c1cc([N+](=O)[O-])c(Nc2cccc3ccccc23)c([N+](=O)[O-])c1,7.28%
4,CCc1ccc(OCC(=O)NCC(c2ccc(Cl)cc2)N2CCCCC2)cc1 (stereo unspecified),34.1%
5,Cc1ccc([N+](=O)[O-])c(OCCCNCC(C)O)c1 (stereo unspecified),2.12%
6,CC(=O)Nc1ccc(Sc2ccccc2C(=O)N2CCCC2)cn1,7.35%
7,COc1ccc(CCNC(=O)C2CCCN(S(=O)(=O)c3ccc(OC)cc3)C2)cc1 (stereo unspecified),1.05%
8,O=C(NC1(C(F)(F)F)NC(=O)N(Cc2cccnc2)C1=O)c1ccccc1Cl (stereo unspecified),9.72%
9,COc1ccc(C2Nc3ccccc3C(=O)N2c2ccc(Cl)cc2)cc1Cn1cc([N+](=O)[O-])cn1 (stereo unspecified),28%
10,COc1ccc(C(=O)NC(=S)Nc2ccccc2N2CCN(S(C)(=O)=O)CC2)cc1OC,25%
11,COc1ccccc1OCC(=O)O/N=C(\N)c1ccccn1,22.7%
12,N#Cc1ccc(CSc2nnc3ccccn23)cc1,21.5%
13,CCn1cc(C(=O)Nc2cc(C)ccc2C)c(=O)c2ccc(C)nc21,6.54%
14,O=C(Nc1cccc(F)c1)NC1CCCCCCC1,45.3% (active)
15,CCOc1ccc(C2/C(=C(/O)c3ccc4c(c3)CC(C)O4)C(=O)C(=O)N2CCCn2ccnc2)cc1 (stereo unspecified),-3.88%
16,O=C(Nc1nc(-c2ccco2)c(-c2ccco2)s1)c1ccco1,59.7% (active)
17,Cc1ccc2c(N)c(C(=O)c3ccccc3)sc2n1,41.9% (active)
18,CCOc1ccc2oc(C(=O)N(CC)CC(=O)Nc3ccc(NC(C)=O)cc3)c(C)c2c1,16.8%
19,CCc1ccccc1NC(=O)CCOc1ccccc1,11.8%
20,Cc1oc2c(c1C(=O)N1CCOCC1)C(=O)c1ccccc1C2=O,58.7% (active)
21,CC(C)(C)NC(=O)NC(=O)COC(=O)C1(C)CC1(Cl)Cl (stereo unspecified),21.3%
22,COC(=O)CN1C(=O)[C@H]2[C@@H](/C=C/c3ccccc3)N3C(=O)CN(Cc4ccccc4)C(=O)[C@@]3(Cc3ccccc3)[C@H]2C1=O,8.2%
23,CCOc1ccccc1Oc1cn[nH]c1-c1ccc(OC)cc1O,-13%
24,C#CC(CCN1CCCCC1)(OC)c1ccccc1 (stereo unspecified),7.91%

row,Structure (SMILES),inhibition
1,COc1ccc(S(=O)(=O)NCc2cccnc2)cc1NC(=O)c1ccc(C)cc1,8.35%
2,C=Cn1c(C(=O)O)ccc1-c1ccc(OC)cc1,4.85%
3,Brc1ccc(C2=CC(c3ccco3)n3ncnc3N2)cc1 (stereo unspecified),48.2% (active)
4,C=CCn1c(COc2ccc(F)cc2)nnc1SCC(=O)Nc1cccc(S(N)(=O)=O)c1,-3.82%
5,COc1ccc2nc(Nc3nc4cc5c(cc4s3)OCCO5)sc2c1,47.7% (active)
6,CC(=O)c1cc2c(cc1NC(=O)Cn1nc(-c3ccc(F)cc3)ccc1=O)OCO2,16.5%
7,COc1ccc(N2CCN(C(CNS(=O)(=O)c3ccc(C)cc3)c3ccccc3)CC2)cc1 (stereo unspecified),4.98%
8,S=C(NCCc1ccccc1)Nc1ccccc1,19.1%
9,CCCCCCCNC(=O)C1(CC2CC(c3cccc(Br)c3)=NO2)CCN(C(=O)c2cc(OCC)c(OCC)c(OCC)c2)CC1 (stereo unspecified),-4.27%
10,CC(C)CN(C(=O)COC(=O)c1ccc(Cl)c(N)c1)c1c(N)n(Cc2ccccc2)c(=O)[nH]c1=O,2.64%
11,CCOC(=O)Cc1csc(NC(=O)COc2ccc3c(C)cc(=O)oc3c2)n1,11.9%
12,CC1CCc2c(sc3nc4n(c(=O)c23)CCS4)C1 (stereo unspecified),40.6% (active)
13,Cc1[nH]c2ccccc2c1C(=O)C(C)Sc1nnc(C2CC2)o1 (stereo unspecified),-11.7%
14,Cc1ccc(-c2ccc(=O)n(CC(=O)NCCCN3CCCCC3)n2)cc1,-3.38%
15,CNC[C@@H]1Oc2c(NS(C)(=O)=O)cccc2C(=O)N([C@@H](C)CO)C[C@H]1C,-4.12%
16,N/C(=N\OC(=O)CCCC(=O)O)c1ncc(C(F)(F)F)cc1Cl,1.66%
17,COc1cc(N2C(=O)CC3(CCCC3)CC2=O)cc(OC)c1OC,11.2%
18,O=C(COC(=O)/C=C/c1ccc(S(=O)(=O)N2CCCCCC2)cc1)NCc1ccccc1Cl,35.9%
19,CCCCCCC(O)(CCN1CCCCC1)c1ccccc1 (stereo unspecified),7.54%
20,C=CCOc1ccc(/C=C2/C(=O)ON=C2C)cc1OCC,5.79%
21,CCOC(=O)c1c(-c2cccc(N)c2)cn2ccccc12,10.5%
22,Cc1ccnc(N2CCN(C(=O)CSc3nc4ccccc4nc3N3CCCCC3)CC2)c1,2.78%
23,C=CS(=O)c1sc(Cl)c(N2CCOCC2)c1[N+](=O)[O-] (stereo unspecified),79.3% (active)
24,CC1CCCCC1NC(=O)NC(=O)COC(=O)C1=NN(c2ccccc2)C(=O)CC1 (stereo unspecified),-2.21%
